# Experimental data published in the supplement of paper PMC10849652.
# The full data set covers some 8,800 targets. This sample favours those with a hit. About 0.5% of all pairs of compound and target were hits. Values without a mark were called inactive.
# Tests used:
# Assay in all cases: log2 fold change, soluble protein after heating vs DMSO (PISA); higher = thermal stabilisation; K562 lysate, 10 uM; active = over 0.2 and 3.5 SD of the protein, either way, in both replicates (recomputed)
# nilotinib = compound: Cc1cn(-c2cc(NC(=O)c3ccc(C)c(Nc4nccc(-c5cccnc5)n4)c3)cc(C(F)(F)F)c2)cn1 [nilotinib]
# Method in brief: (§1)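 Quantification was by TMTpro 16plex LC-MS/MS with equalised channel sums, applied to the supernatant after 21,000xg for 90 min. Samples were crude K562 extract at 1 mg/mL protein in PBS pH 7.4 with 1 mM MgCl2, treated with 10 μM compound for 30 min, heated for 3 min across 48°C-58°C, pooled and brought to 0.5% NP-40 at 4°C. Values are log-two fold changes in thermal stability relative to solvent controls, from duplicates.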
# [1] = compound: Cc1nc(Nc2n[nH]c3c2CN(C(=O)N[C@H](CN(C)C)c2ccccc2)C3(C)C)c2sccc2n1
# Method in brief: as §1
# dasatinib = compound: Cc1nc(Nc2ncc(C(=O)Nc3c(C)cccc3Cl)s2)cc(N2CCN(CCO)CC2)n1 [dasatinib]
# Method in brief: as §1
# [2] = compound: Cc1ncc(-c2ccnc(Nc3ccc(S(C)(=O)=O)cc3)n2)n1C(C)C
# Method in brief: as §1
# [3] = compound: Cn1cc(-c2ccc3c(c2)CCN3C(=O)Cc2cccc(C(F)(F)F)c2)c2c(N)ncnc21
# Method in brief: as §1
# quisinostat = compound: Cn1cc(CNCC2CCN(c3ncc(C(=O)NO)cn3)CC2)c2ccccc21 [quisinostat]
# Method in brief: as §1
# tipifarnib = compound: Cn1cncc1[C@@](N)(c1ccc(Cl)cc1)c1ccc2c(c1)c(-c1cccc(Cl)c1)cc(=O)n2C [tipifarnib]
# Method in brief: as §1
# [4] = compound: NC(=O)Nc1cc(-c2cccc(F)c2)sc1C(=O)N[C@H]1CCCNC1
# Method in brief: as §1
# [5] = compound: NC(=O)c1cnc(N[C@@H]2CCCC[C@@H]2N)nc1Nc1cccc(-n2nccn2)c1
# Method in brief: as §1
# [6] = compound: NC1(c2ccc(-c3nc4ccn5c(=O)[nH]nc5c4cc3-c3ccccc3)cc2)CCC1
# Method in brief: as §1
# [7] = compound: NCC(=O)Nc1ccc(-n2nc(C(F)(F)F)cc2-c2ccc3c(ccc4ccccc43)c2)cc1
# Method in brief: as §1
# vorinostat = compound: O=C(CCCCCCC(=O)Nc1ccccc1)NO [vorinostat]
# Method in brief: as §1
# silmitasertib = compound: O=C(O)c1ccc2c(c1)nc(Nc1cccc(Cl)c1)c1ccncc12 [silmitasertib]
# Method in brief: as §1
# [8] = compound: O=C1NC(=O)C(c2cnc3ccccn23)=C1c1cn2c3c(cc(F)cc13)CN(C(=O)N1CCCCC1)CC2
# Method in brief: as §1
# entospletinib = compound: c1cn2cc(-c3ccc4cn[nH]c4c3)nc(Nc3ccc(N4CCOCC4)cc3)c2n1 [entospletinib]
# Method in brief: as §1
# Chain of UniProt Q9P0S9 (Q9P0S9 whole entry, looked up): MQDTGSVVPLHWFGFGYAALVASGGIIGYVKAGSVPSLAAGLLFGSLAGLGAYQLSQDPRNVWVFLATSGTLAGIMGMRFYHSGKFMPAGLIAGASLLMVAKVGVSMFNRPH
# Chain of UniProt Q12800 (Q12800 whole entry, looked up): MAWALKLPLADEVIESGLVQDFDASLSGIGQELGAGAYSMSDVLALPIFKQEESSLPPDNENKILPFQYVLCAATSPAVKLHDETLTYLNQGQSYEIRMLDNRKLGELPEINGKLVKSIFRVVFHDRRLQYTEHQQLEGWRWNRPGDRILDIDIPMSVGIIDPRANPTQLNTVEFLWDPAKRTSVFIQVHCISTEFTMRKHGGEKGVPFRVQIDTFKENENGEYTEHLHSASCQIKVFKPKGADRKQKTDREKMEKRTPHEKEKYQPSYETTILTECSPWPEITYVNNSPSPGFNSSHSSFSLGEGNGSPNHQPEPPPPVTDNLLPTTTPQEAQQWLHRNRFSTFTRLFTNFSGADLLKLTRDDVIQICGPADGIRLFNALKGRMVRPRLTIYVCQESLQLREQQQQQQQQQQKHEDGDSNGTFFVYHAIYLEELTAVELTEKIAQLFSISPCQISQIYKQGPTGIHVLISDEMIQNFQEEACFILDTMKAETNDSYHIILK
# Chain of UniProt P04818 (P04818 whole entry, looked up): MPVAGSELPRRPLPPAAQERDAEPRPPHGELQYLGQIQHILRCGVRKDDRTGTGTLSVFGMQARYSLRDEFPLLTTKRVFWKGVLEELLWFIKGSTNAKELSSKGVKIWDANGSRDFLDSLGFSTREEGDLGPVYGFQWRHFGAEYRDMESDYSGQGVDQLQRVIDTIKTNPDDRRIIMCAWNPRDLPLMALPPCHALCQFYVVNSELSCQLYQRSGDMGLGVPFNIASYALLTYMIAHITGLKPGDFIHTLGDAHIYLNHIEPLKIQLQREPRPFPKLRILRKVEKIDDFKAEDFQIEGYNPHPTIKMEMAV
# Chain of UniProt P17480 (P17480 whole entry, looked up): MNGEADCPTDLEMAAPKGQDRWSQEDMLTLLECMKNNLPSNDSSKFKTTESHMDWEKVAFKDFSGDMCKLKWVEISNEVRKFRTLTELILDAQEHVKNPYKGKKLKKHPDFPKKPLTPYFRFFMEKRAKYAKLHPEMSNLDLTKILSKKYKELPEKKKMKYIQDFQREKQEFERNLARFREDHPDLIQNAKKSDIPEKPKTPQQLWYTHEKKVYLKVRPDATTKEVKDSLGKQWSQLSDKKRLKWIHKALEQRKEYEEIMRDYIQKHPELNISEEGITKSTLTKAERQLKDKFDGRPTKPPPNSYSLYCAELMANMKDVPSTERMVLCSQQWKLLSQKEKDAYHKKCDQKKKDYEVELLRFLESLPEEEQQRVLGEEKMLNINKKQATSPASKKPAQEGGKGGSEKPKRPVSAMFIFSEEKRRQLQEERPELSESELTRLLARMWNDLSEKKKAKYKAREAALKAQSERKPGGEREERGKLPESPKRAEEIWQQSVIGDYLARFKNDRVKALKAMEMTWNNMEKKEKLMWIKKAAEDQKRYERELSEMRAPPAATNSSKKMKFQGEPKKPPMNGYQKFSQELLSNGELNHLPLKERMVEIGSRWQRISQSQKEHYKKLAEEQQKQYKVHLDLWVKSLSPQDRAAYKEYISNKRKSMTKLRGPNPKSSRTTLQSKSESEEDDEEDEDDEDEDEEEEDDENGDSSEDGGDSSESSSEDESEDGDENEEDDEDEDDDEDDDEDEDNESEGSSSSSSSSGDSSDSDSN
# Chain of UniProt Q9BRZ2 (Q9BRZ2 whole entry, looked up): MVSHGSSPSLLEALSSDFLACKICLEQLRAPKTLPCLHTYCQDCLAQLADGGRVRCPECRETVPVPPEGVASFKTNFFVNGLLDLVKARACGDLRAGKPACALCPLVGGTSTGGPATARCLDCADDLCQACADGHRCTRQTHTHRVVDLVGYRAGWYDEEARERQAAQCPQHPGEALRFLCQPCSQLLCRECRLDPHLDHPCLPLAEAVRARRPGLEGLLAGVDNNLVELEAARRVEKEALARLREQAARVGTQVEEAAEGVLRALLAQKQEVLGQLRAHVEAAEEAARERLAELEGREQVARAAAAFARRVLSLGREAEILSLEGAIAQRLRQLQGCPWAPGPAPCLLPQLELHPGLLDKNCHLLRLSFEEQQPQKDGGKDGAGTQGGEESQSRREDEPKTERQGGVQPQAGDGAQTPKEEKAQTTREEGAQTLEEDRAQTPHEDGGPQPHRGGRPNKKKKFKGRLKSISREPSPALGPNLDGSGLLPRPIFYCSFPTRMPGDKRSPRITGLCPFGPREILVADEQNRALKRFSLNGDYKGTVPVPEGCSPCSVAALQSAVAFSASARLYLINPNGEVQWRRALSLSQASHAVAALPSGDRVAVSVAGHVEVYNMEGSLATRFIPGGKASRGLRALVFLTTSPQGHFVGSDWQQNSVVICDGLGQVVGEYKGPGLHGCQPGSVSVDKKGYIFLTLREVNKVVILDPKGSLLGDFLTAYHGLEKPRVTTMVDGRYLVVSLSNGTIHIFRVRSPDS
# Chain of UniProt Q9Y4R8 (Q9Y4R8 whole entry, looked up): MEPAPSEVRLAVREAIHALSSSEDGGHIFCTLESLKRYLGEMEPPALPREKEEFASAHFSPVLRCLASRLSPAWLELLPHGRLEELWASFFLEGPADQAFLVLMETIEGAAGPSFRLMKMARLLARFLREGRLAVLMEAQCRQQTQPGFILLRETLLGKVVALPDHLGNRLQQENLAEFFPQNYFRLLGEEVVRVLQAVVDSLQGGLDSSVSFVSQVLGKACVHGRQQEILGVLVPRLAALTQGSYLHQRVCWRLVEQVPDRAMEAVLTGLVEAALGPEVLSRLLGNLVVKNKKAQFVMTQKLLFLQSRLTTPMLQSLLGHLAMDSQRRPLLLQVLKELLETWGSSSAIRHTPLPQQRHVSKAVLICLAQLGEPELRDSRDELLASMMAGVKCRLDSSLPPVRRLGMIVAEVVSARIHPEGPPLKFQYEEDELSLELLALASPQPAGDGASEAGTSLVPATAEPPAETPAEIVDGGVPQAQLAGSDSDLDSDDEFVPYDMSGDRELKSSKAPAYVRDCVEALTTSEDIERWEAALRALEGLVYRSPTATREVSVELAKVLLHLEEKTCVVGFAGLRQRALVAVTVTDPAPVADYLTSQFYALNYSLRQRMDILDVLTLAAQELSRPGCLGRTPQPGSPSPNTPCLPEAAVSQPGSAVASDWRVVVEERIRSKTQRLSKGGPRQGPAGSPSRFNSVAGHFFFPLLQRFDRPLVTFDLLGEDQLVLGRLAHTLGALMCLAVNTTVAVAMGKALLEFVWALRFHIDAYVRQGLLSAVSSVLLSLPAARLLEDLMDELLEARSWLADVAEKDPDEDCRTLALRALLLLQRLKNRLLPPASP
# Chain of UniProt Q9Y5K5 (Q9Y5K5 whole entry, looked up): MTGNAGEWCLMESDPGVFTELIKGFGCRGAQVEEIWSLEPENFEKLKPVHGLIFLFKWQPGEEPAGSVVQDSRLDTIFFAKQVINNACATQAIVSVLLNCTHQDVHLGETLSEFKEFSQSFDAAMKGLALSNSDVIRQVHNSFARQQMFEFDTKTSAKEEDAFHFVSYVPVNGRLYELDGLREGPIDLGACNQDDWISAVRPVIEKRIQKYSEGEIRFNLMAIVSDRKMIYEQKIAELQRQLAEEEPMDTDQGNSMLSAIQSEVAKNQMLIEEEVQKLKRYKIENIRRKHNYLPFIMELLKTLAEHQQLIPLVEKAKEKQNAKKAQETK
# Chain of UniProt Q9H4B7 (Q9H4B7 whole entry, looked up): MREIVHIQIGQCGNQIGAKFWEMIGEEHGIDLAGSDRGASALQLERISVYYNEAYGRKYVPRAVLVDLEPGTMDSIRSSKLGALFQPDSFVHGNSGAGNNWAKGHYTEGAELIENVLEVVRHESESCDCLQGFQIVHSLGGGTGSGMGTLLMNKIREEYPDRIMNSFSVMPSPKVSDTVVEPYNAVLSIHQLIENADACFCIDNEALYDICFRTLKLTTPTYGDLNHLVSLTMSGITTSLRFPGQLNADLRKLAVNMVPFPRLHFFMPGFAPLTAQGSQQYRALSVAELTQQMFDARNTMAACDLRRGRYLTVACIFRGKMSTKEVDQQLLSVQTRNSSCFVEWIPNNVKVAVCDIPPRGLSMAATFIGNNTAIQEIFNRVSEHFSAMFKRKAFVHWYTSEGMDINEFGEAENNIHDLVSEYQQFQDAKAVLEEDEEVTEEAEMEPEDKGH
# Chain of UniProt Q9H497 (Q9H497 whole entry, looked up): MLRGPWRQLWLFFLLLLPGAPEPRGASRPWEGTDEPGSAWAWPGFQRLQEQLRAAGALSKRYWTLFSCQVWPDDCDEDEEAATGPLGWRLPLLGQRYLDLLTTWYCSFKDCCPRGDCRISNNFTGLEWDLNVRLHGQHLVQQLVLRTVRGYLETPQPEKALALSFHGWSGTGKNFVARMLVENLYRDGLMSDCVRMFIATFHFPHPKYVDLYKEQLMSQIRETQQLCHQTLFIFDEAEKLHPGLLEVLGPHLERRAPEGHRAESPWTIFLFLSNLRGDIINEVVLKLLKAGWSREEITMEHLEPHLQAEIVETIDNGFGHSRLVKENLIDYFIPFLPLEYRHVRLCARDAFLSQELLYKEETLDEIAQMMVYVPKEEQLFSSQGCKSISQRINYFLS
# Chain of UniProt Q8N511 (Q8N511 whole entry, looked up): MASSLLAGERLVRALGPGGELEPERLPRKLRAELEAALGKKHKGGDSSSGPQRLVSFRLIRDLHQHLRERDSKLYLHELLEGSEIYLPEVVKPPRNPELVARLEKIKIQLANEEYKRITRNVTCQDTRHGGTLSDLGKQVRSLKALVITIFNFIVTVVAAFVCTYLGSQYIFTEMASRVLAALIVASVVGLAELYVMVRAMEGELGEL
# Chain of UniProt P11441 (P11441 whole entry, looked up): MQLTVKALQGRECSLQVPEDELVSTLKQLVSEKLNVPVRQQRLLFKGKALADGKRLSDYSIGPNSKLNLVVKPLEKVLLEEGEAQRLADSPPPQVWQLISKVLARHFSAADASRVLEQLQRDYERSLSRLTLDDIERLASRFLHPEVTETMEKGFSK
Target,log2 fold change (nilotinib),log2 fold change [1],log2 fold change (dasatinib),log2 fold change [2],log2 fold change [3],log2 fold change (quisinostat),log2 fold change (tipifarnib),log2 fold change [4],log2 fold change [5],log2 fold change [6],log2 fold change [7],log2 fold change (vorinostat),log2 fold change (silmitasertib),log2 fold change [8],log2 fold change (entospletinib)
TMEM164 (UniProt Q5U3C3),0.06,-0.009,-0.087,0.162,-0.041,-0.404,-0.055,0.1,0.083,-0.036,0.098,0.463,-0.079,0.274,0.059
TMEM14C (UniProt Q9P0S9),0.065,-0.089,0.031,0.13,0.029,-0.299,-0.017,0.029,-0.13,-0.07,-0.032,-0.018,0.013,0.058,0.091
TIMM44 (UniProt O43615),0.082,-0.011,-0.087,0.023,-0.028,0.003,-0.108,-0.058,0,-0.031,0.045,0.245 (active),0.015,0.029,-0.026
UBL4A (UniProt P11441),-0.005,-0.013,0.052,-0.037,0.036,0.157,-0.024,0.02,0.007,0.016,-0.036,-0.016,0.04,0.007,-0.011
TFIP11 (UniProt Q9UBB9),0.004,0.003,-0.059,0.035,0.01,-0.067,-0.005,0.048,0,-0.004,-0.001,-0.06,0.013,0.001,0.067
TELO2 (UniProt Q9Y4R8),-0.012,-0.014,-0.082,-0.021,0.035,-0.057,-0.013,0.058,0.003,-0.03,0.003,-0.361 (active),0.117,0.011,0.011
TMEM199 (UniProt Q8N511),0.005,0.005,-0.011,0.001,0.046,0.031,0.026,0,0.005,0.068,0.021,0.13,-0.017,-0.005,0.008
TOR3A (UniProt Q9H497),0.042,-0.037,0.022,-0.043,0.012,0.019,-0.061,0.054,0.041,-0.064,0.011,0.048,-0.002,-0.016,0.02
UBTF (UniProt P17480),0.001,0.031,-0.021,-0.039,0.004,0,0.015,0.044,-0.01,-0.042,-0.045,-0.315 (active),0.044,-0.012,0.032
TUBB1 (UniProt Q9H4B7),0.095,-0.013,-0.043,-0.004,0.002,0.079,0.03,0.009,-0.006,-0.019,-0.038,-0.326 (active),-0.003,0.033,0.011
TYMS (UniProt P04818),0.012,-0.032,-0.023,-0.015,0.01,-0.001,-0.02,0.034,0.015,-0.032,-0.02,-0.231 (active),0.009,-0.005,0.031
TTF2 (UniProt Q9UNY4),-0.008,-0.062,-0.012,-0.023,0.018,-0.042,0.004,0.02,0.019,-0.067,0.02,-0.317 (active),0.008,-0.032,-0.074
TPM1 (UniProt H7BYY1),0.014,-0.111,-0.023,0.028,0.02,0.101,0.059,-0.017,0.013,0.033,0.057,0.136,-0.024,-0.049,0.008
UCHL5 isoform 3 (UniProt Q9Y5K5),0.016,-0.008,0.01,0.001,0.006,-0.01,-0.005,0.013,-0.031,0.003,0.004,-0.081,0,-0.009,-0.003
TBK1 (UniProt Q9UHD2),-0.003,0.618 (active),0.029,0.125,0.251,-0.097,-0.026,0.209,0.032,-0.074,-0.04,-0.361,0.189,0.125,0.204
TRNAU1AP (UniProt Q9NX07),-0.145,0.016,0.018,0.046,0.015,0.012,-0.06,0.059,-0.011,-0.013,0.079,-0.178,0.026,-0.017,-0.047
TFCP2 (UniProt Q12800),0.042,0.023,-0.015,0.023,0.02,-0.072,-0.022,0.066,0.066,-0.059,-0.072,-0.465 (active),0.045,0.029,0.051
TMEM87A (UniProt Q8NBN3),-0.009,0.055,-0.007,0.027,0.03,-0.021,0.024,0.003,0.03,0.017,0.001,0.074,0.007,-0.013,0.029
TTI1 (UniProt O43156),-0.007,0.004,0.005,0.001,0.016,-0.047,-0.015,-0.003,0.01,-0.001,-0.037,-0.452 (active),0.089,-0.019,-0.017
TRIM56 (UniProt Q9BRZ2),0.033,0.031,-0.073,-0.006,0.017,-0.043,-0.048,0.005,-0.01,0.007,-0.022,-0.428 (active),-0.043,-0.016,-0.004
TRMT10A (UniProt Q8TBZ6),0.008,-0.027,-0.07,0.019,0.013,-0.028,0.005,0.01,0.028,-0.01,0.032,0.072,-0.058,-0.063,-0.012
